# EP2 modulator – EP2 receptor (human) modulation; EP2-expressing cells, cAMP HTRF FRET, PGE2 co-stimulation; induction, % at 25 µM; P43116; 260,000 tested, 0.83% active;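 active = compounds whose cAMP rise, as percent of the full-agonist control response, exceeds 60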;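 also: rat C6 glioma line stably carrying human EP2 under a CMV promoter; the protocol text gives 20 µM as final concentration; 100% = response of wells given 1 µM PGE2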
# Hck-Nef inh – inhibitors of human Hck kinase activated by Nef; P08631; Recombinant Hck-YEEI plus Nef, Z-Lyte FRET kinase assay; inhibition, % at 20 µM; 220,000 tested, 0.68% active;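 active = Hck-Nef kinase inhibition above about 50%, limit read from the data; inactive = inhibition below that limit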;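 also: 0% = DMSO with Hck plus Nef and 100% = Hck alone without Nef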
# Target sequence (P08631 whole entry, looked up): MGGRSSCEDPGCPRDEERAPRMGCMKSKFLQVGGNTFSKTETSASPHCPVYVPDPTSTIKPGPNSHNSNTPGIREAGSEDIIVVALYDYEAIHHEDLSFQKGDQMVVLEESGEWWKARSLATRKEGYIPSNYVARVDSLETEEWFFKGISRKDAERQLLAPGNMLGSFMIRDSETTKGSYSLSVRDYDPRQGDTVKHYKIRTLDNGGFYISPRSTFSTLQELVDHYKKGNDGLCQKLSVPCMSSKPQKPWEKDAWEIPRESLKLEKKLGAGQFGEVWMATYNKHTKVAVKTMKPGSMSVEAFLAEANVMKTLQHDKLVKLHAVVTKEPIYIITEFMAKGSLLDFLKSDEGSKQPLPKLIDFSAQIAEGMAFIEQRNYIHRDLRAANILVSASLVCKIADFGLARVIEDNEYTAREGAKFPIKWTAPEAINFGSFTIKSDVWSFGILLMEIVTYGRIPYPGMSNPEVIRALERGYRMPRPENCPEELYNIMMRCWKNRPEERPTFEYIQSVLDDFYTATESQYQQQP
# Arbovirus inh – arbovirus infection inhibition. arbovirus infection cell-based antiviral screen. inhibition, % at 10 µM. 200,000 tested, 0.37% active; in the data active = inhibition above about 30%
# PGE2 EP2 inh – EP2 receptor (human) inhibition | P43116 | 260,000 tested, 0.52% active | inhibition, % at 25 µM | C6 glioma cells expressing human EP2, cAMP TR-FRET; cells stimulated with saturating PGE2;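 active = percent inhibition above 40 after rounding to a whole number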;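 also: rat C6 glioma host cells with rolipram phosphodiesterase inhibitor present; the protocol text gives 20 µM as final concentration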
# p97 inhibitor – inhibitors of human p97 ATPase | P55072 | recombinant p97 ATPase, Kinase-Glo ATP luminescence, 3 h | inhibition, % at 8 µM | 220,000 tested, 0.42% active | AID 1481; in the data active = inhibition above about 15%;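 also: 0% = DMSO vehicle and 100% = wells lacking enzyme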
# Starred values were filed as active, the others as inactive; . = no result given; + = active, no number; ! = a repeat was not active. Compounds with a hit are over-represented: about 2.4% of the library has one in this group of screens.
SMILES,EP2 modulator,Hck-Nef inh,Arbovirus inh,PGE2 EP2 inh,p97 inhibitor
O=C(CSc1nc2ccccc2c(=O)n1-c1ccccc1)Nc1ccc(Br)cc1,35,.,.,8,.
CCOC(=O)c1[nH]c(C)c(/C(O)=C2\C(=O)C(=O)N(CCCN3CCOCC3)C2c2cccs2)c1C (stereo unspecified),14,12,.,88*,13
c1ccc(-c2ccc(-c3nccc4ccccc34)[nH]2)cc1,-46,57*,.,22,2
Cc1ccc2cc(C#N)c(SCC(=O)Nc3ccc4c(c3)OCO4)nc2c1C,36,.,.,11,.
CC1CCN(CC(=O)NCc2ccco2)CC1,-18,24,7,5,7
CCc1cc2ccccc2nc1SCC(=O)Nc1ccccc1C,80*,.,.,19,.
Fc1ccc(C2CC(c3cccs3)=NN2c2ccccc2)cc1 (stereo unspecified),32,39,-17,4,4
CCOc1ccc(CNC2(c3ccccc3OC)CCCC2)cc1Cn1ccnc1,-47,.,.,6,.
COc1cccc(/C=C2/C(C)=C(C#N)c3nc(N)c(C#N)c(C)c32)c1OC(C)C,29,.,.,12,.
CC(=O)OCC(=O)[C@@]1(O)CC[C@H]2[C@@H]3CCC4=CC(=O)CC[C@]4(C)[C@H]3[C@@H](O)C[C@@]21C,2,-2,19,10,6
COc1cc(C(=O)N/C(=C/c2ccco2)C(=O)Nc2ccc(C)cc2)cc(OC)c1OC,6,.,.,22,.
CN1CCN(CN2C(=O)[C@H]3[C@H]4C=C[C@@H]([C@@H]3C2=O)[C@H]2[C@@H]3C(=O)N(CN5CCN(C)CC5)C(=O)[C@@H]3[C@@H]42)CC1,8,.,.,53*,.
CC(C)=CCC/C(C)=C/CC/C(C)=C/CC/C(C)=C/CC1=C(C)C(=O)c2ccccc2C1=O,-12,29,.,12,.
Cc1ccc(C(=O)N2CCCc3ccccc32)c(F)c1F,62*,.,.,4,.
COc1ccc(C2CC(c3cccc4ccccc34)n3nc(N)nc3N2)cc1 (stereo unspecified),-30,.,.,13,.
Cc1cc(C)c2c(=O)n(CC(=O)Nc3cccc(F)c3)sc2n1,-54,-145,.,84*,2
O=C(Nc1ccc(N2CCCCC2)cc1)C(Cl)c1ccccc1 (stereo unspecified),-2,20,7,5,-4
CCOc1ccc2[nH]c(C(=O)NCc3nc(-c4ccccc4)no3)c(C)c2c1,-5,.,.,6,.
CCCn1ncc(C(=O)N2CCC3(CC2)NC(=O)c2cccnc2N3C)c1C,-15,.,.,12,.
COc1cccc(C(=O)NCCN2CCC(O)(c3cccc(F)c3)CC2)c1,-37,.,.,7,.
O=S1(=O)c2ccccc2N=NN1Cc1ccc(Cl)c(Cl)c1,-36,1,14,45*,2
Cc1cc(SCC(=O)c2ccc(Br)cc2)cc(C)[o+]1,16,.,.,48*,.
Cc1cccc2cc(C(c3nnnn3C(C)C)N3CCN(C)CC3)c(=O)[nH]c12 (stereo unspecified),-28,.,.,5,.
CCCn1c(NCc2cc(C)ccc2O)nc2ccccc21,6,2,36*,4,-1
Nc1nc2nc(-c3cccs3)cc(C(F)(F)F)n2n1,20,110*,-3,9,4
SMILES,EP2 modulator,Hck-Nef inh,Arbovirus inh,PGE2 EP2 inh,p97 inhibitor
CCOC(=O)CSc1ccc(C(=O)Nc2ccc(Cl)cc2)cn1,-47,-2,-2,41*,-2
CCN(Cc1ccccc1)C(c1cc2c(C)cc(C)cc2[nH]c1=O)c1nnnn1CC1CCCO1 (stereo unspecified),32,.,.,6,.
O=C(CN1CCN(Cc2ccccc2)CC1)N/N=C/c1cccs1,-9,-4,.,14,-3
O=C(CSc1nc2ccccc2cc1Cc1ccccc1)Nc1nccs1,64*,.,.,18,.
Cc1cccc(S(=O)(=O)N2CCC(CO)(Cc3ccccc3)CC2)c1,-74,11,9,12,0
O=C(c1cnn(C(=O)c2ccccc2)c1)c1ccccc1O,21,62*,2,9,-6
CCCCNc1nc(N)ncc1[N+](=O)[O-],5,7,.,19,15*
Cc1ccc(NC(=O)c2cc(N3C(=O)C=CC3=O)ccc2N2CCOCC2)cc1Cl,-59,-5,14,94*,6
C=CCn1c(=N)c(C(=O)NCCCOC)cc2c(=O)n3cc(C)ccc3nc21,-3,187*,10,.,-5
COc1ccc2c(C)cc(Sc3nnnn3-c3ccccc3)nc2c1,26,0,31*,7,-2
COc1ccc(C2(O)CCN(CC(O)c3ccc4c(c3)CCC4)CC2)cc1 (stereo unspecified),-59,.,.,0,.
CCOc1ccccc1N=c1oc2cc(O)ccc2cc1C(=O)NCC1CCCO1 (stereo unspecified),26,59*,11,6,-3
CN(C)Cc1cc(C(F)(F)F)ccc1C(O)(c1ccccc1)c1ccccc1,-18,.,.,46*,.
CCOc1ccccc1NC(=O)CSc1nc(C2CC2)nc2sc(C)c(C)c12,61*,.,.,9,.
N#Cc1cn(-c2ccccc2)nc1C(=O)c1ccccc1,62*,0,-6,15,-4
C=C[C@@H](C1=CC(=O)C(OC)=C(OC)C1=O)c1ccccc1,-32,.,.,120*,.
O=C(NC1CCCC1)c1ccccc1-c1ccccc1,10,-1,-10,4,2
CNC(=O)c1cc2c(=O)n3cc(C)ccc3nc2n(CCN2CCOCC2)c1=N,-15,.,.,9,.
Cc1ccc2nc(/C(C#N)=C\c3ccc(N4CCOCC4)o3)[nH]c2c1,-44,6,-8,22,-1
COCC(C)n1c(C)cc(C(=O)CSc2nc3ccccc3c(=O)[nH]2)c1C (stereo unspecified),62*,0,16,7,2
CC(=O)c1ccc(C(=O)N2CCc3c([nH]c4ccccc34)C2c2cccc(C)n2)s1 (stereo unspecified),-33,-16,.,7,4
CCCOC(=O)C(C)n1c(-c2ccccc2)nc2ccccc2c1=O (stereo unspecified),61*,-2,-12,20,-5
CCCNC(=O)COC(=O)CCC(=O)c1ccc(F)cc1,-7,3,4,13,1
COc1ccc(C(=O)Nc2nc(-c3cccs3)cs2)cc1,-22,2,4,43*,3
N#Cc1cc(-c2ccccc2)[nH]c1-c1nccc2ccccc12,10,10,.,17,1
SMILES,EP2 modulator,Hck-Nef inh,Arbovirus inh,PGE2 EP2 inh,p97 inhibitor
CCc1ccc2[nH]c(=O)c(C(c3nnnn3C3CCCC3)N3CCN(c4ccccc4)CC3)cc2c1 (stereo unspecified),12,.,.,2,.
COc1ccc(N2CCN(C(=O)NC3CC(=O)N(c4ccc(OC)cc4)C3)CC2)cc1 (stereo unspecified),-51,32,21,6,0
CCn1c(=S)[nH]c2scc(-c3cccs3)c2c1=O,-17,15,3,70*,-4
CCN1CCN(C(=O)[C@H]2C[C@@H](c3cccs3)NS(=O)(=O)N2C)CC1,-18,.,.,.,.
O=C(COC(=O)c1ccc(NS(=O)(=O)c2cccs2)cc1)NCc1ccco1,19,57*,.,6,5
COc1ccc2c(c1)cc(C)c1nnc(SCC(=O)c3cccs3)n12,4,.,.,14,.
CC(C)(C)C(=O)Nc1ccc2oc(=O)ccc2c1,-17,.,.,13,.
COc1cc(CCC(=O)N2CCC(C(=O)c3nc4ccccc4s3)CC2)on1,17,.,.,.,.
Cc1nc2c(-c3ccc(F)cc3)c(C)nn2c(C)c1CCC(=O)N1CCOCC1,1,0,-1,7,-10
NS(=O)(=O)c1ccc(CCNC(=O)CCCCCn2c(=S)[nH]c3ccc(Br)cc3c2=O)cc1,38,50*,-1,11,1
CN1CCN(Cc2c(O)ccc3occ(C(=O)c4ccccc4)c23)CC1,1,1,3,8,5
CCCCCc1nnc(NC(=O)C2COc3ccccc3O2)s1 (stereo unspecified),10,17,46*,6,2

# Screening data as filed in PubChem BioAssay.
